From PubChem BioAssay (NCATS)
Inconclusive results are not listed. Activity calls are given as the source filed them. Unless noted, calls come from the whole dose curve; as a rule, active = well fitted curve in the direction sought with a large enough effect; inconclusive = small, poorly fitted or top-dose-only effect, or another doubt; inactive = no such curve, though single readings can be large; an effect the other way counts as inactive or inconclusive.

How the values were obtained:
[1] = target: D(1A) dopamine receptor (Homo sapiens) (UniProt P21728); experiment: HTS Assay for Allosteric Agonists of the Human D1 Dopamine Receptor: Primary Screen for Antagonists (AID 488983); details: D1 receptor cell assay, antagonist mode, qHTS titration; series mostly up to 41.8 µM;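 note: calcium flux response to an EC80 dopamine challenge measured with no-wash dye; nearly all actives have a fitted effect of over 65% in size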; note: potency is the fitted concentration of half-maximal effect
D(1A) dopamine receptor (Homo sapiens), sequence (P21728 whole entry, looked up): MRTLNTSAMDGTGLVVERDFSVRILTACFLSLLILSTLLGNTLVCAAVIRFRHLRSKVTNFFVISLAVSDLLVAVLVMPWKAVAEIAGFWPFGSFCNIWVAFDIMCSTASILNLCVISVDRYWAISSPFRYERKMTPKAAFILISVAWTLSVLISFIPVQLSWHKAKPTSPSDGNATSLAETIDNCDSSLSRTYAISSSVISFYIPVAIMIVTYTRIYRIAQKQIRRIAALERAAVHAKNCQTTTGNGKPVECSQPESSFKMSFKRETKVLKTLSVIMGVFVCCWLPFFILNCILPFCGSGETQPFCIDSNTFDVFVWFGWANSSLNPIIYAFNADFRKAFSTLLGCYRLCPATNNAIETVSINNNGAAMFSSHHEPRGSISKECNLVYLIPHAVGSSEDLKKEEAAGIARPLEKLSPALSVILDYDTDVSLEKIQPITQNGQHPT
Outline: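 In this primary screen, compounds are applied to calcium-dye-loaded HEK293 T-REx cells with force-coupled D1 expression induced overnight at 30 C. An EC80 of dopamine follows the 180 s compound phase, and calcium is monitored for a further 180 s.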

[2] = Validation screen for small molecules that induce genotoxicity in human embryonic kidney (HEK293T) cells expressing luciferase-tagged ELG1 (AID 493106); details: luminescence; series mostly up to 46.1 µM; note: 0% is about no effect
Outline: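 In this validation screen, increased ELG1-luciferase signal flags compounds causing genetic stress. HEK293T reporter cells are treated 16 hr (37 °C, 5% CO2), developed with ONE-Glo for 30 min at room temperature, and imaged on a CCD-based reader.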

[3] = target: ATPase family AAA domain-containing protein 5 (Homo sapiens) (UniProt Q96QE3); experiment: Validation screen for small molecules that inhibit ELG1-dependent DNA repair in human embryonic kidney (HEK293T) cells expressing luciferase-tagged ELG1 (AID 493107); details: HEK293T ELG1-luciferase level, luminescence, 5-fluorouridine co-treatment, 16 h; series mostly up to 46.1 µM;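 note: cells co-treated with the DNA-damaging agent 5-fluorouridine alongside compound; % is set by controls: 0 for no effect and ±100 for the full control effect; inhibitors lower the ELG1-luciferase luminescence signal; nearly all actives have a fitted effect of over 70% in size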
ATPase family AAA domain-containing protein 5 (Homo sapiens), sequence (Q96QE3 whole entry, looked up, the tested form may be a part): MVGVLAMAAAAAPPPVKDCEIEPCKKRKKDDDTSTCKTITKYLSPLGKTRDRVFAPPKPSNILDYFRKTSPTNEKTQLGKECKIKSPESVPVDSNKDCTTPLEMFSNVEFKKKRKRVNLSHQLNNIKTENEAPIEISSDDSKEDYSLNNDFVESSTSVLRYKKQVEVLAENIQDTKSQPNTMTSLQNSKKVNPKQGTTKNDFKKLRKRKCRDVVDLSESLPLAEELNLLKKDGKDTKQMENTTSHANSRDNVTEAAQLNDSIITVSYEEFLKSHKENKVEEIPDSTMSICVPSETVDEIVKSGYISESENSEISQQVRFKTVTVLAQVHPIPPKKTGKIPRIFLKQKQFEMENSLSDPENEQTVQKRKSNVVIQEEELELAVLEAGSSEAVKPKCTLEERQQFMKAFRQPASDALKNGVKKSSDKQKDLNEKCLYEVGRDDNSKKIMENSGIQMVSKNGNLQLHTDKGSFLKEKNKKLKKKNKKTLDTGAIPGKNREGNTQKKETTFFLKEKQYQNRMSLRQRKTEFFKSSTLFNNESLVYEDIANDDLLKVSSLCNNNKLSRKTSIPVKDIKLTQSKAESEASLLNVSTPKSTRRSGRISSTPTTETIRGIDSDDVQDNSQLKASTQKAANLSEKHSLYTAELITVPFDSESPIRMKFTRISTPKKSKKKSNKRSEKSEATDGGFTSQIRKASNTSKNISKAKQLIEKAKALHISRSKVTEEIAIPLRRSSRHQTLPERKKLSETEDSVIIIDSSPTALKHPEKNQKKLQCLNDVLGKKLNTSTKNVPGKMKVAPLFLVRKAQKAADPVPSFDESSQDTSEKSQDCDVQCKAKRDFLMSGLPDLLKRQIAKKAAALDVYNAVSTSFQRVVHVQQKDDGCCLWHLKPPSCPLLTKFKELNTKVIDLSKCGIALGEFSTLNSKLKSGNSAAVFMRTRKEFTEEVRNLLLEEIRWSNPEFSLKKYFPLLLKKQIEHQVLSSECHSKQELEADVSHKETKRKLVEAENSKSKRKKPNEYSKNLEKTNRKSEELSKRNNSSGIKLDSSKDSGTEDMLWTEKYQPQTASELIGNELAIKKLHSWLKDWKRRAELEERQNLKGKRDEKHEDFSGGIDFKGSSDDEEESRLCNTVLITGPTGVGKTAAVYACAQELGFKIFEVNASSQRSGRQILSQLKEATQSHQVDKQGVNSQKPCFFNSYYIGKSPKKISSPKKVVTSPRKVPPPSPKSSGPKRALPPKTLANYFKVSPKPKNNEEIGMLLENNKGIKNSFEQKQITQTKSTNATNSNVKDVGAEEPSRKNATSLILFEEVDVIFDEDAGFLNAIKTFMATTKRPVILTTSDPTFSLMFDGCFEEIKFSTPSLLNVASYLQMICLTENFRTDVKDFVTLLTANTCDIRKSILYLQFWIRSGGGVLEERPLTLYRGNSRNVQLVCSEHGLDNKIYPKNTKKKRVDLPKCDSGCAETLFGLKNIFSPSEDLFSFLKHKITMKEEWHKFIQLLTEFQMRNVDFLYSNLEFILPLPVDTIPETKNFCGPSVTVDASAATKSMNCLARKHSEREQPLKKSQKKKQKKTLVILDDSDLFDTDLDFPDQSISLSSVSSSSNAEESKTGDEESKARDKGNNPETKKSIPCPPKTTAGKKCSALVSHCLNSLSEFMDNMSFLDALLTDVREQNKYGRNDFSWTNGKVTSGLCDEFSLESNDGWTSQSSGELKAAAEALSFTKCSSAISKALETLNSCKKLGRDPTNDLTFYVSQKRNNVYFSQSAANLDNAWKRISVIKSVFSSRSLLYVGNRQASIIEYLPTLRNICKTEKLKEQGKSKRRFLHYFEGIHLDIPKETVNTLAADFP
Outline: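 Compounds reducing 5-fluorouridine-driven ELG1-luciferase signal in HEK293T cells were scored; exposure lasted 16 hr at 37 °C with luminescence detected via ONE-Glo.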

[4] = target: Thyrotropin-releasing hormone receptor (Homo sapiens) (UniProt P34981); experiment: qHTS for Small Molecule Agonists and Allosteric Enhancers of Human TRH Receptor: Validation Screen for Agonists (AID 493127;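 active = calcium activation more than 3 SD above the typical response in the agonist read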;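 note: intracellular calcium rise by fluo-8 fluorescence before TRH EC20 addition; 0% is about no effect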); details: TRH receptor agonist cell assay; at 2 µM; stronger effect = higher value
Thyrotropin-releasing hormone receptor (Homo sapiens), sequence (P34981 whole entry, looked up): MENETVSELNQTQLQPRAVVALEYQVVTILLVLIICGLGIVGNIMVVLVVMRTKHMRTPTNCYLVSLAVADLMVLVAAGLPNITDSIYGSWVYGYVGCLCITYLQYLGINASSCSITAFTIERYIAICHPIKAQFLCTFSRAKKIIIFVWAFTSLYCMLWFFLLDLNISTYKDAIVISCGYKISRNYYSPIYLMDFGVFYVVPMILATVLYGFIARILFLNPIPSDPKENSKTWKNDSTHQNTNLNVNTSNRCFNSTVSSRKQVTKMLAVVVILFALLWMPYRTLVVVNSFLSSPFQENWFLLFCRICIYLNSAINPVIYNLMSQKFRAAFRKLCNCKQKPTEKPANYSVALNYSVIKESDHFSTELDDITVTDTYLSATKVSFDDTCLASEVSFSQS
Outline: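 Kinetic fluorescence assay of agonist-induced calcium release: overnight-plated TRHR cells, room-temperature fluo-8 loading, baseline then compound addition with per-second reads.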

[5] = qHTS for Inhibitors of Cell Surface uPA Generation: Validation Assay (AID 493164); details: mouse cells, plasminogen activation; series mostly up to 38.3 µM;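 note: RAW 264.7 macrophage cells exposed to compound for 18 h; 0% is about no effect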
Outline: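 Compounds are titrated over seven points (2.45 nM–38.3 uM final) onto pre-plated RAW 264.7 cells and incubated for 18 h. Retained intracellular ATP, measured with ATP-Lite, indicates blocked lethal factor entry.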

[6] = target: Galactokinase (Homo sapiens) (UniProt P51570); experiment: qHTS Validation Assay for Inhibitors of Human Galactokinase (GALK) (AID 493189); details: purified human GALK enzyme activity, qHTS 7-point titration; series mostly up to 57.5 µM; note: 0% is about no effect
Galactokinase (Homo sapiens), sequence (P51570 whole entry, looked up): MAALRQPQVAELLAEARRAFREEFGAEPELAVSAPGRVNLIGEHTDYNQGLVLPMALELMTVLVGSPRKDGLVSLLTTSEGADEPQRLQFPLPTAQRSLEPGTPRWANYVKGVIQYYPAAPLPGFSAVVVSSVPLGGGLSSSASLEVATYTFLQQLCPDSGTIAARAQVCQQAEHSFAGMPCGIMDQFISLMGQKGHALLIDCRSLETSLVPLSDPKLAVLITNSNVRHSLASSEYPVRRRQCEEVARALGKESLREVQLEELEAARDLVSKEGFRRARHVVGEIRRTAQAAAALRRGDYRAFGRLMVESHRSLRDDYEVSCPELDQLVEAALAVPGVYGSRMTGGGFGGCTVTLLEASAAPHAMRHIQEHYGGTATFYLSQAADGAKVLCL
Outline: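 Compounds were pin-transferred into ATP buffer, then GALK-galactose mix was added (final 5 nM enzyme, 100 uM galactose, 35 uM ATP). After 1 h at room temperature, remaining ATP was measured luminescently.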

[7] = Validation screen for small molecules that induce DNA re-replication in SW480 colon adenocarcinoma cells (AID 504364); details: DNA re-replication phenotype (high-content imaging); series mostly up to 46.1 µM; note: 0% is about no effect
Outline: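 Hoechst-stained SW480 nuclei, imaged at 405 nm excitation after 48 hr compound exposure, were counted for elevated DNA content as the re-replication signal.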

[8] = target: ATP-dependent 6-phosphofructokinase (Trypanosoma brucei brucei) (UniProt O15648); experiment: qHTS Assay to Find Inhibitors of T. brucei phosphofructokinase: hit validation (AID 492961);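 note: luminescence reports ADP formed as PFK phosphorylates fructose-6-phosphate with ATP; % is set by controls: 0 for no effect and ±100 for the full control effect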; details: T. brucei PFK, ADP-Glo luminescence; series mostly up to 51.4 µM
ATP-dependent 6-phosphofructokinase (Trypanosoma brucei brucei), sequence (O15648 whole entry, looked up): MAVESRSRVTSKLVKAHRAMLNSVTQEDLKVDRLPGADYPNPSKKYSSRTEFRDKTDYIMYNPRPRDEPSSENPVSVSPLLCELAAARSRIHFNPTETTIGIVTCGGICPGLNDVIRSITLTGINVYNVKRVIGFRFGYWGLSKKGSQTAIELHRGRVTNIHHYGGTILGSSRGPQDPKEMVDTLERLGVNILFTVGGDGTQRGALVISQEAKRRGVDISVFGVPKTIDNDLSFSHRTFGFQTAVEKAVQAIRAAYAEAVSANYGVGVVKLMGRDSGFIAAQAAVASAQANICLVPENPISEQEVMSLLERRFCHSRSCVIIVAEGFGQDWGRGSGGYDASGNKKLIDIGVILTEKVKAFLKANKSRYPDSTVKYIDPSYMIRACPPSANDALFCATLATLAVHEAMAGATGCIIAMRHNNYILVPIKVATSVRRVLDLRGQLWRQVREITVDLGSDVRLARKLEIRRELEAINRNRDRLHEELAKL
Outline: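 ADP-Glo luminescence read-out of ADP formed by 1.25 nM PFK from 0.1 mM ATP and 0.5 mM F6P (TEA pH 8.0, 45 min, RT). Compounds titrated; activity normalized to no-enzyme and full-enzyme controls.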

[9] = Nrf2 qHTS screen for inhibitors: Validation (AID 493153; active = well fitted inhibition curve with a large enough effect in the main read-out, with a control signal flat, not every such curve was filed as active); details: A549 ARE-Fluc reporter, 18-24 h; Potency: luciferase luminescence; viability change: measured here: cytotoxicity max response; luciferase luminescence, at 46.1 µM (top of the series)
Outline: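 In this counterscreened reporter format, each well gives two signals: CellTiter-Fluor fluorescence for cytotoxicity and ARE-luciferase luminescence for Nrf2 function. A549 ARE_Fluc cells in 5% FBS OPTI-MEM were exposed to compound titrations for 18-24 h.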

CC(C)C(=O)c1c(C(C)C)nn2ccccc12
inactive: Potency [1] | Potency [2] | outcome [3] | activation [4] -4.94% | outcome [5] | outcome [6] | outcome [7]

CC1=C(CC(=O)O)c2cc(F)ccc2/C1=C\c1ccc(S(C)=O)cc1 (stereo not given)
inactive: Potency [1] | Potency [8] | Potency [2] | outcome [3] | Potency [9] | outcome [5] | outcome [6] | outcome [7]
-1.89%: viability change [9]

OCc1cc(C(O)CNCCCCCCOCCCCc2ccccc2)ccc1O (stereo not given)
inactive: Potency [1] | Potency [8] | Potency [2] | outcome [3] | activation [4] -0.25% | outcome [5] | outcome [6] | outcome [7]

COCCOC(=O)C1=C(C)NC(C)=C(C(=O)OC/C=C/c2ccccc2)C1c1cccc([N+](=O)[O-])c1 (stereo not given)
inactive: Potency [1] | Potency [8] | Potency [2] | outcome [5]

Nc1cc(=O)[nH]c(N)n1
1.17%: viability change [9]
inactive: Potency [1] | Potency [2] | outcome [3] | activation [4] 1.31% | Potency [9] | outcome [5] | outcome [6] | outcome [7]

CC(=O)OCC(=O)[C@@]1(O)CC[C@H]2[C@@H]3CCC4=CC(=O)CC[C@]4(C)[C@H]3C(=O)C[C@@]21C
3.82%: viability change [9]
inactive: Potency [1] | Potency [2] | outcome [3] | activation [4] 1.06% | Potency [9] | outcome [5] | outcome [6] | outcome [7]

CNC(=O)Oc1ccc2c(c1)[C@]1(C)CCN(C)[C@@H]1N2C
11.7%: viability change [9]
inactive: Potency [1] | Potency [8] | Potency [2] | outcome [3] | activation [4] 1% | Potency [9] | outcome [5] | outcome [6] | outcome [7]

OCCN1CCN(CCCN2c3ccccc3Sc3ccc(Cl)cc32)CC1
-4.58%: viability change [9]
inactive: Potency [8] | Potency [2] | outcome [3] | activation [4] 0.75% | Potency [9] | outcome [5] | outcome [6]
active: Potency [1] 794 nM
